# Bioassay records deposited in PubChem by National Center for Advancing Translational Sciences (NCATS).
# Most compounds without a hit are left out; they make up all but 2.8% or so of the library.
# PI5P4K alpha inh: qHTS for Inhibitors of phosphatidylinositol 5-phosphate 4-kinase (PI5P4K) | Phosphatidylinositol 5-phosphate 4-kinase type-2 alpha (Homo sapiens), P48426 | max response, % | actives 1.2% (n = 330,000) | PI5P4Kalpha enzyme, ADP-Glo luminescence, 60 min; active compounds read low | AID 652105, 2013; active means max response of -50% or lower; inconclusive means between -30% and -50%; inactive means -30% or higher; further: value at the top dose of about 77 µM; on the % scale 0 is the no-effect control and ±100 the full control effect
#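 Reactions run in 0.038 M HEPES pH 7.4, 0.28 mM EGTA, 0.1% CHAPS and 5% DMSO, with PI5P4Kalpha, substrate, compound and 5 microM ATP final, one hour at room temperature. Readout is ADP-Glo luminescence.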
# Pol beta inh: qHTS Assay for Inhibitors of DNA Polymerase Beta; P06746; Pol beta primer extension/strand displacement, fluorescence kinetic; Potency, µM (top dose mostly 114 µM), for the others: at the highest dose activity change, negative = inhibition, most hits filed as inhibitors; actives 1.3% (n = 340,000); further: potency means the concentration at half of the fitted maximal effect; on the % scale 0 is the no-effect control and ±100 the full control effect
#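 10 nM enzyme + cpd, 15 min RT; start with substrate 50 nM final; read 0 min and after 10 min RT. Corrected, normalized data; 4-parameter Hill curve fit.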
# WRN inhibitor: qHTS for Inhibitors of WRN Helicase | Potency, µM (titrated, usually from 114 µM), for the others: at the highest dose activity change, negative = inhibition, usual class: inhibitors | actives 0.46% (n = 360,000) | WRN helicase unwinding, fluorescent forked duplex, kinetic | AID 651768, 2012; further: potency means the concentration at half of the fitted maximal effect; on the % scale 0 is the no-effect control and ±100 the full control effect; nearly all actives have a fitted effect of over 55% in size
#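 Kinetic fluorescence helicase assay: unwinding of a quenched forked DNA duplex (100 nM final) with 2 mM ATP final raises red fluorescence (525/598 nm). Compounds sat 15 min at room temperature with 20 nM WRN beforehand.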
# Pol iota inh: qHTS for Inhibitors of Polymerase Iota; DNA polymerase iota (Homo sapiens), Q9UNA4; Pol iota fluorescent replication assay, 10 min; Potency, µM (doses to about 115 µM), without a hit: at the highest dose activity, negative = inhibition, actives largely listed as inhibitors; actives 1% (n = 390,000); AID 588590, 2011; further: potency means the concentration at half of the fitted maximal effect
#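 Pol iota at 10 nM preincubated 15 min with compounds at room temperature; reaction started with fluorescent substrate, 50 nM final. Fluorescence read kinetically at 0 and 10 min; buffer-only wells as negative control.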
# Pol kappa inh-1: qHTS for Inhibitors of Polymerase Kappa; purified Pol kappa, fluorescent DNA synthesis assay, 10 min; DNA polymerase kappa (Homo sapiens), Q9UBT6; Potency, µM (titrated, usually from 107 µM), for the others: at the highest dose activity, negative = inhibition, hits mostly inhibitors; actives 0.53% (n = 400,000); further: potency means the concentration at half of the fitted maximal effect; on the % scale 0 is the no-effect control and ±100 the full control effect
# Target sequence (Q9UBT6 whole entry, looked up): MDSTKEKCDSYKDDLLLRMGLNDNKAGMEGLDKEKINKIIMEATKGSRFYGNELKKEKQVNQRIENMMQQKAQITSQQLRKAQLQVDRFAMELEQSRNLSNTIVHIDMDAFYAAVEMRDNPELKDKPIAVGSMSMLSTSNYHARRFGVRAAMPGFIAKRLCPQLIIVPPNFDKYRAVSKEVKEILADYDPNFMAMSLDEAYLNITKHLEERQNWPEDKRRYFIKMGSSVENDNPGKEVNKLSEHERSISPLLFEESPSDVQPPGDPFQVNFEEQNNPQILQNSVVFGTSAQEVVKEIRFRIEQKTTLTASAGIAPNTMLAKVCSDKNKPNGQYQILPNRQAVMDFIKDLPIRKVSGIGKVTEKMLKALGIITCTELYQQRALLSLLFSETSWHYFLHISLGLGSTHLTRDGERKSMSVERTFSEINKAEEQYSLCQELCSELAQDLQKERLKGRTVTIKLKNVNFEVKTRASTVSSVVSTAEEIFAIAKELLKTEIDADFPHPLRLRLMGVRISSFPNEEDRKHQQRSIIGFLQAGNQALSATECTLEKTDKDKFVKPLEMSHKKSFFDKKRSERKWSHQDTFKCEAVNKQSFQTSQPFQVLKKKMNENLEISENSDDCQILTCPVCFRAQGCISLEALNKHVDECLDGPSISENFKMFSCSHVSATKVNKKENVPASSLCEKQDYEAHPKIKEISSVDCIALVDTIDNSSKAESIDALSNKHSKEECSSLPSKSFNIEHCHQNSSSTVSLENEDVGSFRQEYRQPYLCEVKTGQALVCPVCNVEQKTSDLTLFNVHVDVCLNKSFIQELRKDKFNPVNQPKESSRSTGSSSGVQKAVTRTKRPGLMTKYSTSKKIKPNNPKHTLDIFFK
#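 Kinetic fluorescence screen: compound preincubated 15 min RT with 10 nM enzyme; 50 nM substrate (final) initiates; reads at 0/10 min.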
# Pol eta inh-1: qHTS for Inhibitors of Polymerase Eta; DNA polymerase eta (Homo sapiens), Q9Y253; recombinant Pol eta, fluorescent DNA replication assay; Potency, µM (top dose mostly 114 µM), without a hit: top-dose activity change, negative = inhibition, usual class: inhibitors; actives 1.2% (n = 390,000); further: potency means the concentration at half of the fitted maximal effect; on the % scale 0 is the no-effect control and ±100 the full control effect
#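 Pol eta at 10 nM preincubated with compounds 15 min at room temperature; reaction started with fluorescent substrate (50 nM final) and read kinetically at 0 and 10 min.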
# GALK confirm: Confirmation Assay for Inhibitors of Human Galactokinase (GALK) | purified GALK, Kinase-Glo ATP depletion luminescence | actives 70% (n = 150) | shares compounds with Pol eta inh-1 | Potency, µM (titrated, usually from 115 µM), without a hit: at the top dose activity, negative = inhibition, most hits filed as inhibitors
# Redox cycling: Confirmatory Assay for Inhibitors of Human Galactokinase (GALK): Phenol-HRP redox assay counterscreen | shares compounds with Pol eta inh-1 | Phenol red-HRP H2O2 redox cycling, absorbance 600 nm | Potency, µM (doses to about 115 µM), for inactives: top-dose activity change, negative = H2O2 signal, most hits filed as inhibitors | actives 40% (n = 150)
# HEK293 viability: Secondary Assay for Inhibitors of Human Galactokinase (GALK): HEK-293 Cell Viability Assay | shares compounds with Pol eta inh-1 | HEK-293 viability, ATP luminescence (CellTiter-Glo), 24/48 h | Potency, µM (highest dose often 46.1 µM), without a hit: at the highest dose activity change, negative = cytotoxicity, hits mostly inhibitors | actives 10% (n = 170); further: potency means the concentration at half of the fitted maximal effect; on the % scale 0 is the no-effect control and ±100 the full control effect
# Pol kappa inh-2: qHTS for Inhibitors of Polymerase Kappa: Confirmatory Assay for Cherry-picked Compounds. shares compounds with Pol eta inh-1. purified Pol-kappa, fluorescent strand-displacement substrate. Potency, µM, actives largely listed as inhibitors. actives 76% (n = 920); further: potency means the concentration at half of the fitted maximal effect
# Pol eta inh-2: qHTS for Inhibitors of Polymerase Eta: Confirmatory Assay for Cherry-picked Compounds; Potency, µM, most hits filed as inhibitors; actives 64% (n = 2,600); shares compounds with Pol eta inh-1; Pol eta primer extension, TAMRA/BHQ fluorescence, 10 min; AID 720502, 2013; further: potency means the concentration at half of the fitted maximal effect
# The depositor's hits bear a star; ? = inconclusive; / = not tested or not shown; ! = not confirmed by another sample; [ ] = another dose, or the depositor's remark. Unless noted, the call rests on the fitted dose curve; in most records, active means well fitted curve in the direction sought with a large enough effect; inconclusive means small, poorly fitted or top-dose-only effect, or another doubt; inactive means no such curve, though single readings can be large; an effect the other way counts as inactive or inconclusive.
SMILES,PI5P4K alpha inh,Pol beta inh,WRN inhibitor,Pol iota inh,Pol kappa inh-1,Pol eta inh-1,Pol eta inh-2,others
O=C(c1ccc2c(c1)N(Cc1cccc(F)c1)C(=O)c1ccccc1S2)N1CCC2(CC1)OCCO2,/,22.4µM*,/,-18.3%,-5.3%[60.1 µM],?,?,Pol kappa inh-2=?
COc1ccc(N2C(=O)/C(=C/c3ccc(C)o3)C(=O)NC2=S)cc1,?,35.5µM*,?,25.1µM*,-95.6%,12.6µM*,30.1*,Pol kappa inh-2=16.8*
COCOC1CCC2C3CCC4=CC(=O)CCC4=C3C=CC12C (configuration not stated),-11.7,/,-6.0%[11.6 µM],28.2µM*,?,?,?,
Clc1ccc(C(c2ccc(Cl)cc2)n2cc[n+](CC(OCc3ccc(Cl)cc3Cl)c3ccc(Cl)cc3Cl)c2)cc1 (configuration not stated),-0.1,1.4%[57.1 µM],?,?,-11.7%[60.1 µM],?,/,Pol kappa inh-2=67*
Cc1ccccc1N1C(=O)NC(=O)/C(=C\c2cnn(-c3ccccc3)c2)C1=O,-71.8*,15.8µM*,?,-6.2%,-4.9%,22.4µM*,?,
CCOc1ccc(N2C(=O)/C(=C/c3ccc(C)o3)C(=O)NC2=S)cc1,-75.8*,28.2µM*,44.7µM*,8.91µM*,28.2µM*,3.98µM*,30.1*,
O=C(O)CCC(=O)NCCC1=c2ccccc2=N/C1=C\c1c(O)n(Cc2ccc(F)cc2)c(=S)[nH]c1=O,-85.1*,-8.0%,79.4µM*,?,?,50.1µM*,?,
O=C1NC(=O)N(c2ccccc2)C(=O)/C1=C/C=C/c1ccco1,?,?,?,?,39.8µM*,12.6µM*,37.9*,
CCCCC/C=C\C[C@@H](/C=C/C=C\C/C=C\CCCC(=O)O)OO,/,/,/,/,-0.5%[19.4 µM],/,/,
CCn1nc(-c2ccccc2)nc2c(=O)n(C)c(=O)nc1-2,-8.2,?,-18.3%,-103.3%,-8.1%,0.794µM*,/,GALK confirm=0.595µM*;Redox cycling=0.668µM*;HEK293 viability=?
CC[C@@]1(O)C(=O)OCc2c1cc1n(c2=O)Cc2cc3ccccc3nc2-1,/,-7.7%[57.1 µM],/,34.6%,8.0%[60.1 µM],1.0%[57.1 µM],/,
CC1=CC2/C=C(\C)CCC(O)C(O)/C=C/C(=O)C23C(=O)NC(CC(C)C)C3C1C (configuration not stated),-26.0,4.0%,-4.8%,31.5%,-7.4%,-18.5%,/,
COc1cc(C(c2c(C)[nH]n(-c3ccccc3)c2=O)c2c(C)[nH]n(-c3ccccc3)c2=O)cc(OC)c1OC,/,?,?,-100.6%,-12.5%,-3.7%,/,
COc1cc([C@@H]2c3cc4c(cc3[C@H](O)[C@H]3COC(=O)[C@@H]23)OCO4)cc(OC)c1OC,/,/,/,?,9.4%,/,/,
O=C(CN1CCCC1)c1ccccc1,/,/,/,30.8%,-9.9%,/,/,
O=C1NC(=O)N(c2ccc3c(c2)OCO3)C(=O)/C1=C/c1cccs1,-27.3,1.3%,-16.6%,?,-18.1%,-8.6%,/,
O=c1[nH]c(O)c(/C=C2/C=CC(c3cc(Cl)ccc3Cl)=N2)c(=O)[nH]1,-0.1,17.0%,-18.5%,32.2%,-5.8%,17.8µM*,?,
O=C(O)CC1OCC=C2CN3CCC45C6=CC(=O)C(=O)C([N+](=O)[O-])=C6NC4C1C2CC35 (configuration not stated),1.2,?,-30.3%,1.78µM*!,39.8µM*,5.01µM*,/,GALK confirm=10.6µM*;Redox cycling=5.3µM*;HEK293 viability=-1.3%
CCOc1cncc(/C=C/CCNC)c1,/,/,/,/,17.2%[60.1 µM],/,/,
CCOC(=O)N1CC(C)N(/[N+]([O-])=N/Oc2ccc([N+](=O)[O-])cc2[N+](=O)[O-])CC1C (configuration not stated),/,/,/,?,-7.4%,/,/,
CCn1ncc(-c2ccnc3cc(C(=O)O)nn23)c1C,?,?,-4.2%[11.6 µM],35.5µM*,-19.9%,25.1µM*,?,
COc1ccc(NC(=O)CSc2oc(-c3cccs3)nc2S(=O)(=O)c2ccccc2)c(OC)c1,/,3.9%,/,?,-22.4%,-12.7%,/,
C[C@H](CCC(=O)O)[C@H]1CC[C@@H]2[C@H]3CC[C@H]4C[C@H](O)CC[C@]4(C)[C@@H]3CC[C@@]21C,/,/,/,/,-12.4%[19.4 µM],/,/,
COc1ccc(-c2nc3ccccc3c(=O)n2-c2ccc(OC)cc2)cc1,-0.2,4.4%,-7.3%,-6.0%,-7.8%,-18.1%,/,
COc1cc(O)c(C(=O)O)c(-c2cc(O)c(O)cc2C)c1,-22.7,20µM*,-9.1%,?,?,10µM*,?,
SMILES,PI5P4K alpha inh,Pol beta inh,WRN inhibitor,Pol iota inh,Pol kappa inh-1,Pol eta inh-1,Pol eta inh-2,others
NC(=O)Cn1cc(C=C2C(=O)NC(=O)NC2=O)c2ccccc21,-20.6,18.2%,-9.1%,?,-14.1%,3.9%,/,
CCC12CCCN3CCC4(c5ccc(OC)c(O)c5N(C(C)=O)C4CC1)C32 (configuration not stated),/,/,/,/,-8.6%[19.4 µM],/,/,
O=C1Nc2cc(Cl)c(Cl)cc2N2CCNC[C@H]12,/,/,/,/,-7.3%[19.4 µM],/,/,
Cc1cccc(N2C(=O)NC(=O)/C(=C\c3cccn3-c3ccc(Cl)cc3)C2=O)c1,-51.9*,22.4µM*,?,22.4µM*,79.4µM*,11.2µM*,60.1*,
CCON=O,/,/,/,/,0.4%[19.4 µM],/,/,
Cc1ccc(N2C(=O)NC(=O)/C(=C\C=C\c3ccco3)C2=O)cc1C,?,39.8µM*,15.8µM*,10µM*,25.1µM*,22.4µM*,60.1*,
